Bioassay records deposited in PubChem BioAssay by National Center for Advancing Translational Sciences (NCATS).
LmPK inhibitor – qHTS Assay for Inhibitors of Leishmania Mexicana Pyruvate Kinase (LmPK); Q27686; purified LmPK, Kinase-Glo ATP luminescence, 1 h; Potency, µM (series often up to 57.5 µM), usual class: inhibitors; 290,000 compounds, 0.37% hits
Target sequence (Q27686 whole entry, looked up): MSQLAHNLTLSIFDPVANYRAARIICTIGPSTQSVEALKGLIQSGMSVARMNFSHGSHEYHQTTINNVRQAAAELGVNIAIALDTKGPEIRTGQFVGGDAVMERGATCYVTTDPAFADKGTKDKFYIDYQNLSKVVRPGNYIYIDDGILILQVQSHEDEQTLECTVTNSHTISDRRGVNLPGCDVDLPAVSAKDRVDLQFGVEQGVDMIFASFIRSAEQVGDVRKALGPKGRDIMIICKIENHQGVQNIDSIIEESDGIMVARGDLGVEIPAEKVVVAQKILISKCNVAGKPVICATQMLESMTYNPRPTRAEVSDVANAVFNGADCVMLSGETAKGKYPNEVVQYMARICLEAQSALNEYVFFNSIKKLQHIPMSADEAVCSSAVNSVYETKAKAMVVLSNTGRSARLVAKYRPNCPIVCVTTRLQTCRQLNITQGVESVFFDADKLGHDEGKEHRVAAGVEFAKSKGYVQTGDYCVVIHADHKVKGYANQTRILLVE
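Kinase-Glo luminescence read after 1 h RT reaction of 0.1 nM LmPK with 0.5 mM PEP and 0.1 mM ADP. Activity scaled between uninhibited and enzyme-free controls.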
Pf growth 48h – Primary qHTS for delayed death inhibitors of the malarial parasite plastid, 48 hour incubation. 310,000 compounds, 5.9% hits. P. falciparum luciferase growth in erythrocytes, 48 h. Potency, µM (titrated, usually from 28.7 µM), actives largely listed as inhibitors
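In quantitative HTS format, infected erythrocytes bearing luciferase-reporter parasites were treated for a single generation at 37 C. Luminescence after adding detection reagent served as the growth measure.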
Shiga toxin inh – A qHTS for Small Molecule Inhibitors of Shiga Toxin; AID 2315, 2010; 290,000 compounds, 9.2% hits; inhibition, % at 38.7 µM; Vero cells, Shiga toxin protein synthesis inhibition reporter; in the data active = inhibition mostly above about 28%, no sharp cut-off; inactive = mostly below about 43%
Cycloheximide cs – Cycloheximide Counterscreen for Small Molecule Inhibitors of Shiga Toxin. cell reporter, cycloheximide protein synthesis inhibition counterscreen. max response, %. 300,000 compounds, 12% hits. AID 2314, 2010; in the data active = max response mostly above about 13%, no sharp cut-off; inactive = mostly below about 14%; also: read at 38.3 µM for the half of the compounds with a filed dose
Pf growth 96h – Primary qHTS for delayed death inhibitors of the malarial parasite plastid, 96 hour incubation; AID 504834, 2011; Potency, µM (top dose mostly 28.7 µM), hits mostly inhibitors; 320,000 compounds, 6.9% hits; P. falciparum luciferase reporter growth, 96 h
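96 h incubation, 37 C, 5% CO2, of luciferase-reporter P. falciparum-infected RBCs (2% hematocrit, 0.05% parasitemia final) with test compounds; endpoint luminescence.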
Each line names hits and unclear results; the compound was inactive in the other large screens. The list is not random: actives were taken first. Their share in the collection is about 22%. Unless noted, calls follow the shape of the dose curve; as a rule, active = well fitted inhibition curve with a large enough effect; inconclusive = small, poorly fitted or top-dose-only effect, or another doubt; inactive = no such curve, though single readings can be large or run the other way.

CCCCc1ccc(NC2=NCC(=O)N2CCc2ccccc2)cc1	Pf growth 48h inconclusive, Pf growth 96h inconclusive
O=C(NCCCO)c1ccc(CSc2nc3ccccc3[nH]2)cc1	Cycloheximide cs 10.7
COc1ccc(CNC(=O)C2CC(=O)N(C3CCCC3)C2)cc1 (centres undefined)	none
Clc1ccc(-c2ccccc2)cn1	none (no result: LmPK inhibitor, Shiga toxin inh, Cycloheximide cs)
CC(C)Oc1ccc(C2CC(=O)N(c3ccccc3)C2=O)cc1 (centres undefined)	Cycloheximide cs 19.9 (no result: Pf growth 48h)
O=C(NC1CCCC1)c1cc(-c2ccc(F)cc2)on1	Shiga toxin inh 96, Cycloheximide cs 46
Cc1ccc(NC(=O)CCN2C(=O)OC(C)(C)C2(C)O)cc1 (centres undefined)	Pf growth 96h inconclusive
CCCCOc1ccc(C(=O)NNC(=O)C2C3C=CC(C3)C2C(=O)O)cc1 (centres undefined)	Cycloheximide cs 10
COc1ccc(OCC(=O)Nc2ccc(-c3nc4cc(C)c(C)cc4o3)cc2)cc1	Shiga toxin inh 98, Cycloheximide cs 51 (no result: LmPK inhibitor, Pf growth 48h, Pf growth 96h)
CCOC(=O)C(C)n1nc(/C=C/c2ccc(OC)cc2)ccc1=O (centres undefined)	Pf growth 48h inconclusive, Pf growth 96h 9.3µM
Cc1c(N/C=C/C(=O)c2cccs2)c(=O)n(-c2ccccc2)n1C	Pf growth 48h inconclusive
COc1ccc(-c2cc(C(=O)Nc3ccc(S(=O)(=O)Nc4onc(C)c4C)cc3)c3ccccc3n2)cc1	Pf growth 48h 12µM, Pf growth 96h inconclusive
Cc1sc(NC(=O)CS(=O)(=O)c2ccccc2)c(C(N)=O)c1C	none (no result: LmPK inhibitor, Shiga toxin inh, Cycloheximide cs)
Nc1nc(NCc2c(F)cccc2Cl)nn1-c1ccccc1	Shiga toxin inh 55.9, Cycloheximide cs 25.1 (no result: Pf growth 96h)
COc1ccc(NC(=O)CN(C)C(=O)CCc2c[nH]c3ccccc23)cc1	none
O=C1S/C(=C\C=C\c2ccco2)C(=O)N1c1ccc(O)cc1	Shiga toxin inh 71, Cycloheximide cs 43
O=C(CCNC(=O)c1ccccc1Cl)NCCCSc1ccccc1	none (no result: LmPK inhibitor, Shiga toxin inh, Cycloheximide cs)
CC(NC(=O)c1ccc(F)cc1Cl)C1CC2CCC1C2 (centres undefined)	none
Clc1ccc(C2Nc3cccc4cccc(c34)N2)cc1	Pf growth 48h inconclusive
NC(=O)c1nsc(C(=O)N(CCc2ccccc2)C(C(=O)NC2CCCC2)c2ccco2)c1N (centres undefined)	Pf growth 48h inconclusive, Pf growth 96h 10µM
CCOc1ccc(-c2nc(-c3ccc(OC)c(OC)c3)no2)cc1OCC	Pf growth 48h inconclusive
CCCCNC(=S)N(Cc1c(C)noc1C)c1ccccc1	Pf growth 48h inconclusive
Cn1c(SCC(=O)N/N=C/c2ccc([N+](=O)[O-])s2)nnc1-c1ccccc1	Pf growth 48h 6.57µM, Pf growth 96h inconclusive
COc1ccccc1C1(O)C(=O)Nc2ccc(C)cc21 (centres undefined)	Pf growth 96h inconclusive
COc1ccc(-c2cn(CCC(=O)NCc3ccc(C)cc3)c(-c3ccncc3)n2)cc1	Pf growth 96h inconclusive
Oc1ccccc1-c1nnc(-c2ccc(C(F)(F)F)cc2)o1	Cycloheximide cs 35
CCOc1ccc(CN(C)C(=O)CNC(=O)c2ccccc2)cc1	Pf growth 48h inconclusive, Pf growth 96h inconclusive
OCCC1CN(Cc2ccc3nonc3c2)CCN1Cc1ccsc1 (centres undefined)	none
Cc1ccc(S(=O)(=O)COCCN2CCN(S(=O)(=O)c3ccc(C)cc3)CCC2=O)cc1	none (no result: LmPK inhibitor, Pf growth 48h, Pf growth 96h)
O=C(CCn1cccc1)NCCc1ccc(Cl)cc1	Pf growth 96h 10µM
Cc1ccc(S(=O)(=O)Oc2ccccc2C=C2C(=O)N(C)C(=O)N(C)C2=O)cc1	Pf growth 96h 11.7µM
O=C1NC(NS(=O)(=O)c2ccccc2)(C(F)(F)F)C(=O)N1c1cccc(Cl)c1 (centres undefined)	none
COc1cccc(C(=O)N2CCC3(CC2)OCCO3)c1	Pf growth 96h inconclusive
CCC(C)NC(=O)C(Cc1ccccc1)NS(=O)(=O)c1ccc2c(c1)CCC(=O)N2 (centres undefined)	Pf growth 48h inconclusive, Pf growth 96h inconclusive
O=C(C[n+]1cc[nH]c1)c1ccc(Cl)cc1	none
CCCCn1nnnc1SCC(=O)Nc1ccc2c(c1)OCCO2	Pf growth 96h inconclusive
Cc1nnc(NC(=O)CSc2cn(Cc3ccccc3)c3ccccc23)s1	Pf growth 96h inconclusive (no result: Pf growth 48h)
O=C(CCSc1ccccc1)Nc1ncccn1	Cycloheximide cs 29.6
Cc1nccc2oc(=O)c(NC(=O)c3ccc(Cl)cc3)cc12	none
